# Screens deposited in PubChem by National Center for Advancing Translational Sciences (NCATS).
# HP1b chromo inh = HTS for Inhibitors of HP1-beta Chromodomain Interactions with Methylated Histone Tails; AlphaScreen HP1-beta / biotin-H3K9me3 peptide binding; Potency, µM (series often up to 114 µM), inactives show at the top dose activity change, negative = inhibition, hits mostly inhibitors; Chromobox protein homolog 1 (Homo sapiens), P83916; 390,000 tested, 0.56% active; also: potency is read from the fitted curve at half-maximal effect; nearly all actives have a fitted effect of over 70% in size
#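 AlphaScreen: HP1-beta (50 nM) preformed 30 min with biotin-H3(1-18)K9me3 peptide (50 nM) in PBS pH 7.4, 0.01% Tween-20. Compound added for 30 min at RT, then streptavidin donor/nickel chelate acceptor beads (10 ug/mL) for 30 min.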
# PI5P4K alpha inh = qHTS for Inhibitors of phosphatidylinositol 5-phosphate 4-kinase (PI5P4K). 330,000 tested, 1.2% active. max response, %. PI5P4Kalpha enzyme, ADP-Glo luminescence, 60 min; active compounds read low. AID 652105, 2013. Phosphatidylinositol 5-phosphate 4-kinase type-2 alpha (Homo sapiens), P48426; active = max response of -50% or lower; inconclusive = between -30% and -50%; inactive = -30% or higher; also: value at the top dose of about 77 µM; % is scaled to controls: 0 for no effect and ±100 for the full control effect
#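 PI5P4Kalpha ADP-Glo assay; 5 microM ATP final; 60 min RT reaction; HEPES pH 7.4/EGTA/CHAPS, 5% DMSO; controls lacking substrate or enzyme; luminescent end-point.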
# BAZ2B inh = qHTS Assay for Inhibitors of BAZ2B; Bromodomain adjacent to zinc finger domain protein 2B (Homo sapiens), Q9UIF8; AlphaScreen BAZ2B-H3K14Ac peptide displacement; Potency, µM (titrated, usually from 114 µM), for inactives: at the highest dose activity change, negative = inhibition, most hits filed as inhibitors; 360,000 tested, 4.4% active; AID 504333, 2011; also: potency is read from the fitted curve at half-maximal effect; % is scaled to controls: 0 for no effect and ±100 for the full control effect; nearly all actives have a fitted effect of over 60% in size
#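 Multi-concentration screen (max 110 uM) measuring displacement of acetylated histone H3 peptide from BAZ2B by AlphaScreen, using 50 nM protein, 50 nM peptide and 10 ug/mL streptavidin donor plus Ni-chelate acceptor beads.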
# JMJD2A Tudor inh = qHTS Assay for Inhibitors of JMJD2A-Tudor Domain; AlphaScreen JMJD2A-Tudor / H3K4me3 peptide binding; Potency, µM (series often up to 114 µM), for inactives: at the highest dose activity change, negative = inhibition, actives largely listed as inhibitors; 390,000 tested, 4.4% active; Lysine-specific demethylase 4A (Homo sapiens), O75164; AID 504339, 2011; also: potency is read from the fitted curve at half-maximal effect; % is scaled to controls: 0 for no effect and ±100 for the full control effect; nearly all actives have a fitted effect of over 50% in size
# KDM4E inh = qHTS Assay for Inhibitors of Human Jumonji Domain Containing 2E (JMJD2E). Lysine-specific demethylase 4E (Homo sapiens), B2RXH2. JMJD2E catalytic domain, FDH-coupled NADH fluorescence (FDH is formaldehyde dehydrogenase). Potency, µM (series often up to 57.1 µM), without a hit: at the top dose activity change, negative = inhibition, hits mostly inhibitors. 230,000 tested, 1.6% active. AID 2147, 2009; active = well fitted inhibition curve with a large enough effect, not every such curve was filed as active; inconclusive = small, poorly fitted or top-dose-only effect, or another doubt; inactive = no such curve, though single readings can be large or run the other way;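 also: potency is read from the fitted curve at half-maximal effect; 0% = wells with enzyme and -100% = buffer wells without enzyme; nearly all actives have a fitted effect of over 50% in size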
# L3MBTL1 inh = qHTS Assay for the Inhibitors of L3MBTL1 | Potency, µM (series often up to 57.1 µM), for the others: at the highest dose activity, negative = inhibition, usual class: inhibitors | AlphaScreen L3MBTL1–H3K9me1 peptide binding | Lethal(3)malignant brain tumor-like protein 1 (Homo sapiens), Q9Y468 | 230,000 tested, 0.66% active; also: potency is read from the fitted curve at half-maximal effect; % is scaled to controls: 0 for no effect and ±100 for the full control effect; nearly all actives have a fitted effect of over 60% in size
#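 Displacement of a biotinylated histone H3(1-15) peptide monomethylated at Lys9 (75 nM) from L3MBTL1 (50 nM) was measured by AlphaScreen after a 30 min room-temperature compound incubation; cefsulodin titration served as intraplate control.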
# Numbers without * were called inactive; ? = inconclusive; . = no result shown; [ ] = remark or other dose. Hits are enriched below; roughly 5.7% of the tested compounds scored in any of these assays. Unless noted, calls follow the shape of the dose curve; as a rule, active = well fitted inhibition curve with a large enough effect; inconclusive = small, poorly fitted or top-dose-only effect; inactive = no such curve, though single readings can be large or run the other way.
SMILES,HP1b chromo inh,PI5P4K alpha inh,BAZ2B inh,JMJD2A Tudor inh,KDM4E inh,L3MBTL1 inh
NNC(=O)CCn1nnc2ccccc21,23%,7,-17%,4%,35%,12%
C[C@@H]1C(=O)O[C@@H]1[C@@H](C)CO[Si](c1ccccc1)(c1ccccc1)C(C)(C)C,43%,.,.,17%,.,.
Cc1cccc(C(=O)Nc2ccc(N3CCC(CCN4CCOCC4)CC3)c(C(=O)O)c2)c1,16%,.,32µM*,-25%,.,-29%
COc1cc(/C=N/N2CCN(Cc3ccccc3)CC2)cc(OC)c1OC,.,0,.,.,.,.
Cc1c(P(=S)(c2ccccc2)c2ccccc2)c2ccccc2n1C(=O)NCc1ccc(F)cc1,.,.,.,-16%,.,.
Cc1ccccc1CN1CCCC(C(=O)N2CCCCC2)C1 (configuration not stated),?,-2,79µM*,22µM*,.,.
Cc1cccc(NC(=O)NCc2ccc3c(c2)cc(C)n3C)c1,-5%,-11,?,?,-7%,?
COC(=O)CCC(=O)OC1(C)C(=O)C2=CN(CCCOC(C)C)C(c3ccc(OC)cc3)=CC2=C(Br)C1=O (configuration not stated),-3%,-15,?,?,4.5µM*,.
CCOc1ccc(C2C(C(=O)Nc3ccccc3)=C(C)Nc3nc(-c4ccccc4)nn32)cc1OC (configuration not stated),15%,.,3%,-18%,.,.
CCOc1ccc(CSC(CC(=O)O)C(=O)O)cc1 (configuration not stated),47%,5,79µM*,-4%,1%,0%
O=C(CSc1ccccc1)N1CCCC(Nc2ccccc2)C1 (configuration not stated),-3%,-28,-31%,16µM*,.,.
COC(=O)N[C@@H](/C=C/c1ccccc1)C[N+](=O)[O-],.,.,.,.,4%,.
Cc1nc(/C=[N+](\[O-])C(C)(C)/C=N/O)n(O)c1C,24%,-7,50µM*,7.9µM*,1%,.
O=C(/C=C/c1ccccc1)Oc1ccc(C(=S)N2CCOCC2)cc1,14%,14,-1%,-15%[11.4 µM],18%,.
Cc1c(N)cccc1[N+](=O)[O-],3%,6,-7%,-3%,.,9%
Cc1nc2ccc(C(=O)N/N=C/c3ccccc3O)cc2[nH]1,39%,-5,-37%,-30%,.,.
C#CCOCCOCCOCCNc1nc(N2CCN(C(=O)[C@H]([C@@H](C)CC)n3cc([C@@H](N)Cc4ccc(O)cc4)nn3)CC2)nc(N2CCN(C(=O)[C@H](CCCCN)n3cc([C@@H](N)CO)nn3)CC2)n1,.,.,50µM*,.,-13%,-15%
O=C(Nc1ccc(O)cc1)c1ccc2c(c1)C(=O)N(Cc1ccco1)C2=O,-15%,-57*,?,?,-7%,?
Cc1cccc(S(=O)(=O)c2cn(C)c3cc(N4CCN(c5ccc(F)cc5)CC4)c(F)cc3c2=O)c1,29%,.,-4%,-17%,.,.
CCN1CCCc2cc(CN(CCN3CCOCC3)C(=S)Nc3ccccc3OC)ccc21,-38%[57 µM],-4,40µM*,40µM*,-23%,-17%
NNC(=O)COc1cccc2cccnc12,44%,3,-5%,-4%[11.4 µM],7%,5%
CCC1=C(c2ccc(C)cc2)S(=O)(=O)N=C1N1CCC(C(=O)NCc2ccc(N(C)C)cc2)CC1,-21%,.,?,?,.,.
CCn1c2ccccc2c2cc(CN3CCN(S(=O)(=O)Cc4ccccc4)CC3)ccc21,?,1,79µM*,1µM*,4%,1%
Nc1c(C(=O)c2ccccc2)sc(Nc2ccc(Cl)c(Cl)c2)c1C(=O)Nc1ccccc1,?,.,25µM*,45µM*,.,.
O=C1c2ccccc2C(=O)N1OS(=O)(=O)c1ccc(F)cc1,41%,1,-32%,9%,.,.
SMILES,HP1b chromo inh,PI5P4K alpha inh,BAZ2B inh,JMJD2A Tudor inh,KDM4E inh,L3MBTL1 inh
Cc1ccc(-c2nn(-c3ccccc3)cc2/C=C(\C#N)C(=O)NCc2ccccc2)cc1,43%,11,3%,0%,13%,1%
COc1ccc(C2C=C(c3ccccc3)Nc3nc(NC(=O)c4ccc(C)cc4)nn32)cc1 (configuration not stated),2%,.,-5%,-22%,.,.
CC(CC(=O)Nc1ccc(S(=O)(=O)N2CCOCC2)cc1)c1ccccc1 (configuration not stated),25%,16,-15%,15%,2%,.
CC(=O)Nc1ccc(C2=NNC(=Nc3cccc(S(=O)(=O)N(C)C)c3)SC2)cc1,?,-71*,-32%,35µM*,?,-27%
O=C(O)/C=C\C(=O)NNC(=O)c1cc(-c2ccccc2)n[nH]1,20%,?,28µM*,25µM*,?,-17%
CCC1CCCCN1S(=O)(=O)c1ccc(C(=O)Nc2nnc(C3CC3)o2)cc1 (configuration not stated),50%,-4,50µM*,-17%,.,.
CCn1c(C)c(C)c2cc(C(=O)NCCCN3CCCCCC3)ccc21,-19%,-10,56µM*,56µM*,.,.
COc1ccc2ccccc2c1CN1CCSCC1,?,-4,56µM*,45µM*,.,-2%
N#C/C(=C\c1ccc(O)c(O)c1)C(=O)NCCCc1ccccc1,?,?,8.9µM*,45µM*,3.2µM*,?
O=c1[nH]c(=O)n(C2CC(O)C(CO)O2)cc1Br (configuration not stated),-12%,-2,.,79µM*,.,.
O=C(c1ccc2c(=O)n(Cc3ccccc3)c(=S)[nH]c2c1)N1CCOCC1,35%,-1,-2%,-4%,.,.
Cc1[nH]n(-c2ccccc2)c(=O)c1C(=O)c1ccc(Cl)cc1,-10%,-1,-13%,50µM*,-23%,16%
COc1cccc(/C=C2\SC(=S)N(N3CCOCC3)C2=O)c1OC,?,11,18µM*,?,3%,?
